# According to the supplement of paper PMC7724964:
# T1: ARID4A 568-634 Tudor-knot (domain begin residue: 568, domain end residue: 634), P29374
# T1 chain: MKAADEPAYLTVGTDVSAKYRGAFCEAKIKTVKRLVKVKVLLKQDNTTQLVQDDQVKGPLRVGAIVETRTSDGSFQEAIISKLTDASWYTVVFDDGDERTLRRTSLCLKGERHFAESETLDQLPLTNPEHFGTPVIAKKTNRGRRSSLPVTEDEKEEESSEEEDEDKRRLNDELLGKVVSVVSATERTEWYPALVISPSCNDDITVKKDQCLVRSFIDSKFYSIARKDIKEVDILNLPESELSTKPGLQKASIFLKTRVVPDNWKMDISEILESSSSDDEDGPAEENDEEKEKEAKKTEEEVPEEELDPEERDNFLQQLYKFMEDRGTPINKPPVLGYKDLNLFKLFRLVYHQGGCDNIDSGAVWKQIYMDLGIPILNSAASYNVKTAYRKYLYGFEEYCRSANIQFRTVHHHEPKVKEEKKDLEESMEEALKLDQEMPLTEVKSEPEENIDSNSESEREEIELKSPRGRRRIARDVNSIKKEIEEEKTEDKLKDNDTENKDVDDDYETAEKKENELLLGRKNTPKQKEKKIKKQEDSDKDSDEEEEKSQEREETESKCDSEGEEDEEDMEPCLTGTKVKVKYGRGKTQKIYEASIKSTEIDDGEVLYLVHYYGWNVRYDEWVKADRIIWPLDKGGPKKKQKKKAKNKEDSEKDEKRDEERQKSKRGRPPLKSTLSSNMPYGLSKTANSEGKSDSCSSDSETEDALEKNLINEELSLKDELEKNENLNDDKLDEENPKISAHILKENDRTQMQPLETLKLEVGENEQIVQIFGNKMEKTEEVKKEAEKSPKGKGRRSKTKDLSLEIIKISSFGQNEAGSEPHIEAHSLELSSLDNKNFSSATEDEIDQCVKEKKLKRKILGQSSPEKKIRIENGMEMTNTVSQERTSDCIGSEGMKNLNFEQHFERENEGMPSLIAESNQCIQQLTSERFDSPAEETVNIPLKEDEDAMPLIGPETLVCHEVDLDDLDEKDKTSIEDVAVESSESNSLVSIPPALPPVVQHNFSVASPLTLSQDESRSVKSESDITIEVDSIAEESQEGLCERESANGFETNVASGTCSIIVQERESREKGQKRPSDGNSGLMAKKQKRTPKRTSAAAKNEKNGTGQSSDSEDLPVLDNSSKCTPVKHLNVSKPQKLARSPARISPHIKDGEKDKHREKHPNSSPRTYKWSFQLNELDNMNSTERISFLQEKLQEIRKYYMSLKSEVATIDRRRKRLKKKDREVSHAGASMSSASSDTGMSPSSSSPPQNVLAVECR
# T2: LBR 1-67 LBR_tudor (domain begin residue: 1, domain end residue: 67), Q14739
# T2 chain: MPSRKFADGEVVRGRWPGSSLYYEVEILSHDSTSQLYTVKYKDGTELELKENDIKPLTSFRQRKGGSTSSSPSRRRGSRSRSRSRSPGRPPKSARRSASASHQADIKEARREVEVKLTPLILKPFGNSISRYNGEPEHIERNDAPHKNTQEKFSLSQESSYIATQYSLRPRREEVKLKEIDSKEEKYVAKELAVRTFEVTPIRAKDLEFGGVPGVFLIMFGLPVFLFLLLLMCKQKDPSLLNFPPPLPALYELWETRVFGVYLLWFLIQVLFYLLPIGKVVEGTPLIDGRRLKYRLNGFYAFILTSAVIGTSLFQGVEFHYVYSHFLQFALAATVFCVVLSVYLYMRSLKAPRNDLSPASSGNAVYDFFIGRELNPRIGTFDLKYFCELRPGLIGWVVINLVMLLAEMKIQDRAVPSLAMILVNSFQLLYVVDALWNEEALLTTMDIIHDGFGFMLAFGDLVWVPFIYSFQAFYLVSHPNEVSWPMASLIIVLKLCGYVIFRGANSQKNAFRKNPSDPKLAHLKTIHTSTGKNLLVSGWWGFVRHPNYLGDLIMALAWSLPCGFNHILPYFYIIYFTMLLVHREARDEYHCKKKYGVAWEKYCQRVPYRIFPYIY
# T3: SND1 650-910 TUDOR+SNase (domain begin residue: 650, domain end residue: 910), Q7KZF4
# T3 chain: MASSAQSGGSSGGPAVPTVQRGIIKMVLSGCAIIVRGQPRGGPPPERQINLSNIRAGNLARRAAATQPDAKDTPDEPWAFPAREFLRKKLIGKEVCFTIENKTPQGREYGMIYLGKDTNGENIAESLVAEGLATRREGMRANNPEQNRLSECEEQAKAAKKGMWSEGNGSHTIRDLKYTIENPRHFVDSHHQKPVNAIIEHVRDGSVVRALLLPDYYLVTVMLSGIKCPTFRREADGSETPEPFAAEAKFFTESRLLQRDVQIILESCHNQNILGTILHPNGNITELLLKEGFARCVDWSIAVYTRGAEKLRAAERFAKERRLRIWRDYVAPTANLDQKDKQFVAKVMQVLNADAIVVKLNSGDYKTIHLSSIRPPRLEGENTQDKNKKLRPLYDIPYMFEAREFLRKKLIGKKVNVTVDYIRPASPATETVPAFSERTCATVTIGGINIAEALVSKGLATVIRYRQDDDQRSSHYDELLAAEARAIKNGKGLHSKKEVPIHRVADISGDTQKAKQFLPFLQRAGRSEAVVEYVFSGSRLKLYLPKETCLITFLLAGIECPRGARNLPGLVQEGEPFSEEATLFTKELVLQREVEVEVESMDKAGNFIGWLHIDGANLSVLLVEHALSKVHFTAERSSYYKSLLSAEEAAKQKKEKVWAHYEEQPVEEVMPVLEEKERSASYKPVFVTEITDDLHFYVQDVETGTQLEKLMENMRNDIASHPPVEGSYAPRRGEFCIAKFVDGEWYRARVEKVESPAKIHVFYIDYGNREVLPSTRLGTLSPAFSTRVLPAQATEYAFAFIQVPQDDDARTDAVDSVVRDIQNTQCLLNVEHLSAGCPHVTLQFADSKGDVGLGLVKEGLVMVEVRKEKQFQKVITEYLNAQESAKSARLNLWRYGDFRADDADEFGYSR
# T4: TDRD1 261-449 TUDOR (domain begin residue: 261, domain end residue: 449), Q9BXT4
# T4 chain: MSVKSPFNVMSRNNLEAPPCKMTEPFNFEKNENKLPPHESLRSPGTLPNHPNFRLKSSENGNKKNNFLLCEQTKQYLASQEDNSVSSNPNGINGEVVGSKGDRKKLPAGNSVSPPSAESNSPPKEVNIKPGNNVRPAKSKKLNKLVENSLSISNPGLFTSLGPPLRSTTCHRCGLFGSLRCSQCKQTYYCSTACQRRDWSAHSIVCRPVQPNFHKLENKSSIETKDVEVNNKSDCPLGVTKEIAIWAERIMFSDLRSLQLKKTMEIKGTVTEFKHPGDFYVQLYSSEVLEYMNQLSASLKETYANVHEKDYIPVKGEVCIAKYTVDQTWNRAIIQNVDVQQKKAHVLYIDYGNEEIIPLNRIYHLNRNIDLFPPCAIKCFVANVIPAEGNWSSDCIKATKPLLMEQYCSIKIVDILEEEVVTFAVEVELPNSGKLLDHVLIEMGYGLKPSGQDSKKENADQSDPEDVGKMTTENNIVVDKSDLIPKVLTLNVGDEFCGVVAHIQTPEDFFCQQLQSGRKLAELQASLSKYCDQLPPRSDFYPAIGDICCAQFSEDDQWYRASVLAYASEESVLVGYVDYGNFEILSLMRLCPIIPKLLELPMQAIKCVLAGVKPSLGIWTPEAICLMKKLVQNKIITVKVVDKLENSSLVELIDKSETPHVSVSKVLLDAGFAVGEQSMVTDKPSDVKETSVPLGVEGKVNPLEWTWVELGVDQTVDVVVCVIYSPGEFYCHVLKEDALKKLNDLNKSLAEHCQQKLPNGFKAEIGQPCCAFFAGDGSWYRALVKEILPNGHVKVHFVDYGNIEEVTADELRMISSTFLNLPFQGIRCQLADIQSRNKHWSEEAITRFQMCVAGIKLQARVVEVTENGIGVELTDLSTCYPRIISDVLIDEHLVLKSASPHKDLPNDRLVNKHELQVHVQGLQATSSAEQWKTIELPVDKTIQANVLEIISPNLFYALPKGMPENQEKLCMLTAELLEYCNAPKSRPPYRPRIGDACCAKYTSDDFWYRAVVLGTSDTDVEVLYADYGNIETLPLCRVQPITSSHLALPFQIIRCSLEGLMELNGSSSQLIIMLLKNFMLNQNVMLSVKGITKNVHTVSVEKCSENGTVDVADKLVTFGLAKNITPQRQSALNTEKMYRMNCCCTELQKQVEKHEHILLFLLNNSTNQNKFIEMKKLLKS
# T5: ZGPAT 120-268 zf-CCCH+TUDOR (domain begin residue: 120, domain end residue: 268), Q8N5A5
# T5 chain: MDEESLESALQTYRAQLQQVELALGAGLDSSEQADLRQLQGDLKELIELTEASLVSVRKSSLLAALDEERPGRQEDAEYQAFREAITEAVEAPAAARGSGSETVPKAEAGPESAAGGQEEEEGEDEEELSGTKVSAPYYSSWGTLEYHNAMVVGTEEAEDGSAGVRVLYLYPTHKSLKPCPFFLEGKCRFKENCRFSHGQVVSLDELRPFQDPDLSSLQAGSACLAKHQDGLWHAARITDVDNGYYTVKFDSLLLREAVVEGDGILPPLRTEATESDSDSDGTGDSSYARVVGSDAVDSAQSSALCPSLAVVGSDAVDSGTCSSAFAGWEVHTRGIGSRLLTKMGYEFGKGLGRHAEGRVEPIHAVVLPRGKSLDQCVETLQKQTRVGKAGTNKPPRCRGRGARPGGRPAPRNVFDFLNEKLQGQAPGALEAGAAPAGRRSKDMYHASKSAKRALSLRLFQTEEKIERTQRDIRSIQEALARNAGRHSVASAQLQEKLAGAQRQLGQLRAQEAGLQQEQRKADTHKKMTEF
# B1: unnamed (peptide)
# chain: WGWDEMLNDPEIMRIV
# Biological target: T1, ARID4A 568-634 Tudor-knot (domain begin …
# Assay: phage ELISA signal ratio (GST-PRM binding over GST background); higher = stronger binding of peptide-phage to the PRM
# Description: (§1)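 Phage-displayed random hexadecapeptides (Cys-free, flanked by invariant Gly linkers, fused to the M13 P8 major coat protein) were selected over 5 rounds against GST-fused human PRM domains. Individual clones from rounds 4-5 were tested by phage ELISA, and positive clones binding the target but not GST were sequenced. Values are the ELISA signal ratio of target over background (GST); the background signal is given separately.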
row,Binder,phage ELISA signal ratio
1,B1,12.7

# Biological target: KMT2C 1055-1137 PHD (domain begin residue: 1055, domain end residue: 1137)
# Assay: as above
# Description: as §1
row,Binder,phage ELISA signal ratio
1,B1,8.35

# Biological target: T2, LBR 1-67 LBR_tudor (domain begin …
# Assay: as above
# Description: as §1
row,Binder,phage ELISA signal ratio
1,B1,7.63

# Biological target: PAF1 165-376 Paf1 (domain begin residue: 165, domain end residue: 376), Q8N7H5
# Assay: as above
# Description: as §1
row,Binder,phage ELISA signal ratio
1,B1,6.83

# Biological target: RBBP8 722-897 SAE2 (domain begin residue: 722, domain end residue: 897), Q99708
# Sequence (Q99708 whole entry): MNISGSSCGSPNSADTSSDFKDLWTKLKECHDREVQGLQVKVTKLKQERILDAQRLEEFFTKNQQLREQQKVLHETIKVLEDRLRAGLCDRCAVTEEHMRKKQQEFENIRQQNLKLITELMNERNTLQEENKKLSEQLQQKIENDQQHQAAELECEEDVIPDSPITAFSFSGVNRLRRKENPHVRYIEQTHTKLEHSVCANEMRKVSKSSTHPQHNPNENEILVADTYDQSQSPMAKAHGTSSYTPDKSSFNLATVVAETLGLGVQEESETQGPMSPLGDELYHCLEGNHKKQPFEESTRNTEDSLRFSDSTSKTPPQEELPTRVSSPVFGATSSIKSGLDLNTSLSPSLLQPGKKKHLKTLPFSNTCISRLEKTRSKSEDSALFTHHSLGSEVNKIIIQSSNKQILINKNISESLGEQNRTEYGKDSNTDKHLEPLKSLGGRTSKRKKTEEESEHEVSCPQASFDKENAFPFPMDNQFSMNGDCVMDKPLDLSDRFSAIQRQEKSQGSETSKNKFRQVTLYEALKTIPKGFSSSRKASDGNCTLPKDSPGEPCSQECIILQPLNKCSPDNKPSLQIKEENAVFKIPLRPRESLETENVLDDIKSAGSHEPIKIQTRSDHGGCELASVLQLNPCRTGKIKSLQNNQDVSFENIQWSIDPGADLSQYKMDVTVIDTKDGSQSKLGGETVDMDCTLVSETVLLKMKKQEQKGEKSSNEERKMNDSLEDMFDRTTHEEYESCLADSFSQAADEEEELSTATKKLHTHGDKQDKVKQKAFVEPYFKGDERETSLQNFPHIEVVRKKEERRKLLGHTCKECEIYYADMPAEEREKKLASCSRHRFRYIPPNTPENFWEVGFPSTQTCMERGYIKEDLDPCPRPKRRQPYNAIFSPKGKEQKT
# Assay: as above
# Description: as §1
row,Binder,phage ELISA signal ratio
1,B1,6.44

# Biological target: SETD1A 2-220 RRM_1 (domain begin residue: 2, domain end residue: 220), O15047
# Sequence (O15047 whole entry): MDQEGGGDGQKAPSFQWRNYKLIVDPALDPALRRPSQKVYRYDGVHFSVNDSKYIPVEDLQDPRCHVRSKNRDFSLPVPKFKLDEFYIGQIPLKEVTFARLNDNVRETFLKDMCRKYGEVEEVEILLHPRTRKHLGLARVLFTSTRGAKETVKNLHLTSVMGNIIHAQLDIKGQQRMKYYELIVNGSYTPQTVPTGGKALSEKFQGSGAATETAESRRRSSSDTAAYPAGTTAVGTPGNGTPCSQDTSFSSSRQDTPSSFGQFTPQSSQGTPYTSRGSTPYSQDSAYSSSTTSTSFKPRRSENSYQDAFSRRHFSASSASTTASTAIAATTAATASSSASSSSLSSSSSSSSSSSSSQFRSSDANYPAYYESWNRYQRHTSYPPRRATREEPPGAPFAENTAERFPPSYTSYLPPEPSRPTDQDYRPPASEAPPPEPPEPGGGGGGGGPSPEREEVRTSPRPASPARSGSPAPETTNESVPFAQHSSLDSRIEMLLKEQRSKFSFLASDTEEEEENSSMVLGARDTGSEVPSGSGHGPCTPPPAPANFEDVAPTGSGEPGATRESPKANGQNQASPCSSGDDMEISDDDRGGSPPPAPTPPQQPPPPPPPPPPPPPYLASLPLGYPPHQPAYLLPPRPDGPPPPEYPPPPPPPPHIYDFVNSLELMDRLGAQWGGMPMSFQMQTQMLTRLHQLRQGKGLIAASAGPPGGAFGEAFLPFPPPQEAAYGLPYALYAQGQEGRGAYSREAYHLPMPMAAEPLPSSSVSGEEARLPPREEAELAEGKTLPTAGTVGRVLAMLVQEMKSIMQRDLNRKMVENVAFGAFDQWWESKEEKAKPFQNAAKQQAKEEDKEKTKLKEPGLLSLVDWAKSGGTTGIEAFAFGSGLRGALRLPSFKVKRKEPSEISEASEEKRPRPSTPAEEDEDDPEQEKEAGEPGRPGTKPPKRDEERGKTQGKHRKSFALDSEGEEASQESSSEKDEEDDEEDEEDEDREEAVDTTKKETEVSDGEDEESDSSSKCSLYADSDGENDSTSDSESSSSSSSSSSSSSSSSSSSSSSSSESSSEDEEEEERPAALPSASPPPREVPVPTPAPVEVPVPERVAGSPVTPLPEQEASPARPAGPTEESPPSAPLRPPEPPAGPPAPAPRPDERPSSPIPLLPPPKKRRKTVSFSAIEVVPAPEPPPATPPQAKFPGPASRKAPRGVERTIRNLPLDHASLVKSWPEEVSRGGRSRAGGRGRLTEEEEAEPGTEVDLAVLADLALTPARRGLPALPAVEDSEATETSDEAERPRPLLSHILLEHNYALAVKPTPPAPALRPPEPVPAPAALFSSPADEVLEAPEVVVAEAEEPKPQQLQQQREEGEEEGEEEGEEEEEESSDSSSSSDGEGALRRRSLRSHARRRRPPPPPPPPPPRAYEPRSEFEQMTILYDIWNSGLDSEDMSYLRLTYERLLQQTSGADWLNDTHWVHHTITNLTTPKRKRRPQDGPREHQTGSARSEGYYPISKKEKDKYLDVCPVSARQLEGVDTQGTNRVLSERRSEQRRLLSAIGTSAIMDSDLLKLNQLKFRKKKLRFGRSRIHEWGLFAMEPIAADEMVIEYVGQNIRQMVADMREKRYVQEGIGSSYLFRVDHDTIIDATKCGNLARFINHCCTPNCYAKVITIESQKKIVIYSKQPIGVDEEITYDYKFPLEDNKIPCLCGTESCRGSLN
# Assay: as above
# Description: as §1
row,Binder,phage ELISA signal ratio
1,B1,7.71

# Biological target: T3, SND1 650-910 TUDOR+SNase (domain begin …
# Assay: as above
# Description: as §1
row,Binder,phage ELISA signal ratio
1,B1,8.1

# Biological target: T4, TDRD1 261-449 TUDOR (domain begin …
# Assay: as above
# Description: as §1
row,Binder,phage ELISA signal ratio
1,B1,10.8

# Biological target: T5, ZGPAT 120-268 zf-CCCH+TUDOR (domain …
# Assay: as above
# Description: as §1
row,Binder,phage ELISA signal ratio
1,B1,7.66
